# Tau ThT inhib: blocks human tau fibril formation measured by thioflavin T; recombinant tau K18 P301L, heparin-induced fibrillization, ThT fluorescence; Potency, µM (series often up to 57.4 µM), for inactives: top-dose activity, negative = inhibition, usual class: inhibitors; 270,000 tested, 2.1% active; further: nearly all actives have a fitted effect of over 55% in size
# Target sequence (P10636 561-689 P618L limits assumed): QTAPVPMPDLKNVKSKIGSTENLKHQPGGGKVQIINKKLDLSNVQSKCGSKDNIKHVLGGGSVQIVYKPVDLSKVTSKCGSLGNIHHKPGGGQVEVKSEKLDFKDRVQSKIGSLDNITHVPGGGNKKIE
#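 ThT emission at 510 nm, taken 1 hr after adding 30 uM dye, quantifies aggregates formed when 20 uM heparin acts on human tau K18 P301L for 6 hr at 37 C.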
# Tau fibril FP: inhibitors of human tau fibril formation; K18 P301L tau heparin fibrillization, Alexa594 FP, 6 h; 280,000 tested, 0.39% active; Potency, µM (titrated, usually from 57.7 µM), for the others: at the top dose activity, negative = inhibition, most hits filed as inhibitors; further: nearly all actives have a fitted effect of over 55% in size
#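 FP of Alexa 594-tau after heparin (20 uM) induction. Substrate: human K18 P301L, 15 uM unlabeled, 0.24 uM labeled. Buffer 100 mM sodium acetate pH 7. 6 hr, 37 C.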
# TRb-SRC2 inh: inhibitors of human thyroid hormone receptor beta-SRC2 interaction; AID 1469; 280,000 tested, 0.065% active; Potency, µM (series often up to 106 µM), inactives show at the highest dose activity change, negative = inhibition, hits mostly inhibitors; TRbeta-SRC2 peptide binding, fluorescence polarization; receptor liganded with 1 µM T3; P10828;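 further: plate controls were bound peptide for no effect and peptide without receptor for full effect; nearly all actives have a fitted effect of over 50% in size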
# Target sequence (P10828 whole entry, looked up): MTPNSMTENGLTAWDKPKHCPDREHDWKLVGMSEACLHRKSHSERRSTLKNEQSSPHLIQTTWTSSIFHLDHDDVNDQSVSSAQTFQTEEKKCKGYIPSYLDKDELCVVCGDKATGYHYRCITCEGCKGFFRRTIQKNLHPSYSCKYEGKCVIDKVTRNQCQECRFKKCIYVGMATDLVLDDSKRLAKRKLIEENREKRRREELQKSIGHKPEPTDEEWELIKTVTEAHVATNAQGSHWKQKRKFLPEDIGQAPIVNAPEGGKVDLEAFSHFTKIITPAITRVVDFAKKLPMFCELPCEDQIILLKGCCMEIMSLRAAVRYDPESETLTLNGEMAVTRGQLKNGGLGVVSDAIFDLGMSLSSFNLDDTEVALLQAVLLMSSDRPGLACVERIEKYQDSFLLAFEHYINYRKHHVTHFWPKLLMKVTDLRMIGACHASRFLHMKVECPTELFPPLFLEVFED
#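 Polarization signal, normalized between peptide-alone and full complex controls, measured compound effects on T3-liganded human TRb LBD (0.6 uM) binding 20 nM Texas Red SRC2 peptide after 5 hr.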
# TexasRed fluor: Texas Red fluorescence interference in TRb-SRC2 counter-screen. TRb/SRC2 Texas Red total fluorescence interference. Potency, µM (titrated, usually from 106 µM), for inactives: at the highest dose fluorescence change, negative = quenching. 280,000 tested, 0.29% active; active means well fitted curve in either direction with a large enough effect; inconclusive means small, poorly fitted or top-dose-only effect
#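 Flags fluorescent or light-absorbing compounds by total fluorescence, S + 2P, at 555 nm excitation and 632 nm emission. Mixture: 20 nM Texas Red SRC2 peptide, 0.6 uM human TRb LBD, 1 uM T3, 5% DMSO; compound exposure 5 h at ambient temperature.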
# Tau fluor counter: counter-screen for tau fibril formation inhibitors; tau K18 P301L Alexa594 fluorescence, heparin fibrillization; Potency, µM (series often up to 57.7 µM), for the others: at the highest dose activity change, negative = decrease; 280,000 tested, 0.93% active; further: nearly all actives have a fitted effect of over 55% in size
#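 Human tau K18 P301L (15 uM unlabeled, 0.24 uM Alexa 594-labeled) in 100 mM sodium acetate pH 7 with 20 uM heparin, 6 hr at 37 C. ThT 30 uM added, 1 hr ambient; Alexa 594 FP and total fluorescence read at 555/632 nm.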
# An asterisk follows results filed as active; ? = inconclusive; / = not tested or not shown; [ ] = dose if it differs, or a comment. Sampled rows, rich in hits. Any-hit rate of the full collection: about 3%. Unless noted, the call rests on the fitted dose curve; in most records, active means well fitted curve in the direction sought with a large enough effect; inconclusive means small, poorly fitted or top-dose-only effect, or another doubt; inactive means no such curve, though single readings can be large; an effect the other way counts as inactive or inconclusive. Unless noted, on the % scale 0 is the no-effect control and ±100 the full control effect; potency means the concentration at half of the fitted maximal effect.
SMILES,Tau ThT inhib,Tau fibril FP,TRb-SRC2 inh,TexasRed fluor,Tau fluor counter
COc1cccc(Cn2c(=O)n(-c3cccc(Cl)c3)c(=O)c3c4c(sc32)CN(C(C)=O)CC4)c1,-10%,9%,3%,6%,-4%
CSc1nnc(C)c(/C=C/NOCc2ccc(Cl)cc2)n1,?,4%,9%,5%,?
CC12CCC=CC1C(c1ccc(/C=C/c3ccccc3)cc1F)N(Cc1ccccc1)C2=O (stereo unspecified),/,/,4%,-7%,/
C[C@@H]1/C=C\CC(=O)OC[C@H](C)C(=O)N2CCC[C@@H]2C(=O)OC1,-8%[11.5 µM],-1%[11.6 µM],3%[11.2 µM],3%[11.2 µM],-7%[11.6 µM]
Cc1[nH]nc2c1C(c1ccco1)C(C#N)=C(N)O2 (stereo unspecified),-8%,6%,-5%,0%,-1%
CC(=O)Oc1ccc(C(=O)Cc2ccc3ccccc3n2)c(O)c1C,1.4µM*,1%,0%,-2%,-15%
COc1ccc(C(=O)[C@]2(C)C=C(c3ccc(OC)cc3)[C@H](C)C2)cc1,-8%,-4%,1%,-1%,-13%
N#C/C(=C(/O)c1cc2ccccc2o1)c1nc2ccccc2s1,6.3µM*,?,0%,-6%,?
Cc1ccc(N=Nc2c(C)[nH][nH]c2=O)c(C)c1,8.9µM*,-6%,4%,-1%,-23%
COc1ccc(OC)c(NC(=O)c2nc(S(=O)(=O)Cc3ccc(F)cc3)ncc2Cl)c1,13µM*,1%,-6%,-3%,?
CC(C)CN(CC(C)C)S(=O)(=O)N1CCC(C(=O)N2CCc3ccccc3C2)CC1,-6%,6%,-3%,-2%,-5%
COc1cc2c(c(OC)c1OC)-c1c(cc(OC)c(OC)c1OC)CC(C)C(C)C2 (stereo unspecified),/,/,1%,-1%,/
CCOc1cccc(/C=C2\NC(=S)N(c3ccccc3)C2=O)c1O,14µM*,5%,1%,-1%,?
O=C(Nc1ccc(Cl)c(Cl)c1)Nc1ccccc1NS(=O)(=O)c1cccs1,?,14µM*,11%,-2%,7.1µM*[quencher]
Cc1cccc(N=C2NN=C(c3ccc4c(c3)OCCO4)CS2)c1,11µM*,-12%,2%,-5%,?
COC(=O)c1ccc(Nc2cc(C)nc(-c3ccccc3O)n2)cc1,1%,?,-12%,-2%,?
O=[N+]([O-])c1ccc(N2N=C(c3ccco3)CC2c2ccccc2)cc1 (stereo unspecified),8.9µM*,?,-4%,7%,?
N#CC1=C2SCN(c3ccccc3)CN2C(=O)CC1c1ccccc1Cl (stereo unspecified),32µM*,?,7%,-2%,-28%
CSc1nnc(C)c(/C=C/Nc2ccc(C)cc2)n1,5µM*,2%,4%,-5%,-23%
COc1ccc(CNC(=O)CCCN2C(=O)CCn3nc(-c4cn(C)c5ccccc45)cc32)cc1,-3%,-1%,-6%,?,-3%
Oc1ccc(/C=N/Nc2ccc3ccccc3c2)c(O)c1,18µM*,?,-2%,1%,20µM*[quencher]
COc1ccc(Nc2nc(N)c([N+](=O)[O-])c(NCc3ccccc3)n2)cc1,?,-4%,3%,0%,14µM*[quencher]
C/C=C/C1Oc2ccc(OC)cc2N2C(=O)C(C)C(OCOC)C12 (stereo unspecified),0%[11.5 µM],1%[11.6 µM],6%[11.2 µM],1%[11.2 µM],-3%[11.6 µM]
COC(=O)c1ccc(Cn2c(=O)cc(C)c3c(C)nn(C)c32)cc1,?,0%,4%,-4%,-2%
O=c1c(OC2OC(CO)C(O)C(O)C2O)c(-c2ccc(O)c(O)c2)oc2cc(O)cc(O)c12 (stereo unspecified),-18%,4%,7%,-16%,-9%
SMILES,Tau ThT inhib,Tau fibril FP,TRb-SRC2 inh,TexasRed fluor,Tau fluor counter
Cc1[nH]c2ccccc2c1/C=N/Nc1ccccn1,10µM*,7%,-1%,-4%,16µM*[quencher]
Cn1nc(C(=O)NCc2ccccc2Cl)c2c1-c1ccccc1S(=O)(=O)C2,-5%,2%,-28%,100µM*[quencher],-2%
Cc1ccnc(NC(c2cc(C)ccc2O)c2ccc3cccnc3c2O)c1 (stereo unspecified),16µM*,-11%,-3%,1%,?
Cc1ccc(NC(=O)Cc2c[nH]c3ccccc23)cc1S(=O)(=O)N1CCCCCC1,-8%,8%,-4%,1%,14µM*[quencher]
CCOC(=O)Nc1ccc(NCc2ccc(F)cc2)nc1N,18µM*,?,-29%,10%,?
COc1cccc(OC)c1OCC(O)CN1CCN(c2ccccc2)CC1 (stereo unspecified),?,5%,-12%,-3%,-10%
O=C(/C=C/c1ccc(O)cc1)c1ccccc1O,18µM*,5%,2%,-4%,?
Cc1cccc(NC2=C(NCCO)C(=O)c3ccccc3C2=O)c1,25µM*,?,-2%,1%,?
COc1cc(SC#N)ccc1N=Cc1c(C)[nH]n(-c2cccc3ccccc23)c1=O,7.9µM*,?,-13%,-4%,-17%
Nc1c2c(nc3ccc(Br)cc13)N(c1ccccc1)CC2,?,19%,5%,1%,14µM*[quencher]
CCCCN(CCCC)CCNC(=O)Cn1nc(C)n2c(cc3sccc32)c1=O,11%,-10%,4%,-18%,-6%
Cn1c(=O)c(N)c2c3c(c(Br)ccc31)C(=O)c1ccccc1-2,14µM*,-13%,-5%,4%,?
COc1cccc(-c2nnc3n(Cc4ccc(C)cc4)c(=O)c4ccccc4n23)c1O,-12%,6%,-5%,-1%,-7%
COc1ccc(N(C(=O)c2cccc([N+](=O)[O-])c2)S(=O)(=O)c2cccs2)cc1,?,0%,0%,1%,?
Oc1ccc(Nc2ccccc2)cc1,/,/,9%[201 µM],-3%[201 µM],/
CN(C)c1ccc(CN(CC2CCCO2)C(=O)COc2ccccc2Cl)cc1 (stereo unspecified),-12%,4%,-9%,-1%,-14%
O=C1N=c2ccccc2=C1c1sc(=S)n(NC(=O)c2cccc(O)c2)c1O,?,?,-3%,-4%,?
CC(C)CNC(=O)NC(=O)COc1c(F)c(F)cc(F)c1F,?,?,6%,1%,16µM*[quencher]
Cc1ccccc1CNC(=O)Nc1ccc2c(c1)N(C)C(=O)c1ccccc1S2,-1%,-12%,-2%,0%,9%
COc1cc(O)c2c(=O)c3c(OC)c(O)ccc3oc2c1,13µM*,8%,3%,-5%,?
S=C(NCc1ccccc1)N1CCc2ccccc2C1,-7%,?,-3%,-5%,?
CN1CCC/C1=C1/C(=O)N(c2ccccc2)N=C1NC(=O)Nc1cccc(Cl)c1,8.9µM*,?,-8%,-6%,?
Fc1ccc(Br)cc1,/,/,-4%[201 µM],1%[201 µM],/

# Screening results (PubChem BioAssay)
